Laboratory results taken from PubChem BioAssay (NCI).
The panel holds about 83,000 compounds, 20% with a hit somewhere; the sample as a whole holds those more often.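 Compound tested at a single concentration for 48 hours in 96-well plates; a percent growth value below 10 was scored as active.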 The source made the active and inactive calls.

test system: CAKI-1 renal; assay: NCI-60 one-dose screen, 48 h (100 = growth as untreated, 0 = no growth, -100 = all killed); conditions: 10 µM unless noted
Protocol: Growth inhibition of the CAKI-1 human tumor cell line is measured as a screen for anti-cancer activity. Cells are grown in 96 well plates and exposed to the test compound for 48 hours. Compounds are tested at a single concentration, which is 10^-5 M for most compounds. The reported endpoint is percent growth (GI% or GIPRCNT), where numbers from 0 - 100% represent growth inhibition, and numbers from -100% - 0 represent cell death. For example, a value of 40 represents 60% growth inhibition. A value of 0 means no net growth occurred over the course of the experiment. A value of -40 indicates 40% of cells at the beginning of the experiment died by the end of the experiment. A value of -100 means all cells are dead at the end of the experiment.
NCI-60 Human Tumor Cell Lines Screen was performed using the standard one-dose NCI protocol, which is described in more detail at https://dtp.cancer.gov/discovery_development/nci-60/default.htm.
Compounds with GIPRCNT values below 10 were considered active. Activity score was based on GIPRCNT using the following formula: […]
Score is 0 for GIPRCNT values of 100 or above, 50 for GIPRCNT values of 0, and 100 for GIPRCNT values of -100.

SMILES | growth
Nc1nc(N)c2c(n1)NC(c1ccc(Cl)cc1)C1CCc3ccccc3C1=N2 (stereo not given) | 37% (inactive)
COc1ccc(C2=NN(C(C)=O)C(c3cn(-c4ccccc4)nc3-c3ccc(Cl)cc3)C2)cc1 (stereo not given) | 28% (inactive)
COc1cc(C(=O)c2c(-c3ccccc3)oc3c(OC)cccc23)cc(OC)c1OC | 19.6% (inactive)
CNC(=O)c1cc(Oc2ccc3c(c2)sc2nc(-c4ccc(OC)cc4)cn23)ccn1 | 85.5% (inactive)
CCCCCCCCCCCCCCCCCCOc1ccccc1CC(=O)NCC[N+]1(C)CCCCC1 | 79.3% (inactive)
NS(=O)(=O)c1ccc(C(=O)NN2C(=O)c3c(Br)c(Br)c(Br)c(Br)c3C2=O)cc1 | 88% (inactive)
O=C(Nc1ccccc1[N+](=O)[O-])c1ccc(Cl)c(Cl)c1 | 92.8% (inactive)
Cc1ccnc(Nc2ccc([N+](=O)[O-])c(NCCN3CCOCC3)n2)c1 | 65.6% (inactive)
Cc1ccc(/C=C/C(=O)c2cccc(OCCCOc3cccc(C(=O)/C=C/c4ccc(C)cc4)c3)c2)cc1 | 68.1% (inactive)
Cn1c(=O)c2[nH]c(SCC(=O)Nc3ccc(C(=O)/C=C/c4ccccc4Cl)cc3)nc2n(C)c1=O | 98.1% (inactive)
CCOC(=O)c1c(C)nc2ccccc2c1/C=C/c1ccccc1 | 59.5% (inactive)
CC(C)N1C(=O)/C(=c2\sc3n(c2=O)C2C(NN=3)N(C)C(=O)N2C)c2ccccc21 (stereo not given) | 28.6% (inactive)
Clc1c(Cl)[n+](Cc2ccc3ccccc3c2)cn1Cc1ccc2ccccc2c1 | 89.7% (inactive)
COc1ccc(C2CC(c3cc(OC)c(OC)c(OC)c3)=NO2)cc1OCCCCOc1cc2c(cc1OC)C(=O)N1CCC[C@H]1C=N2 (stereo not given in full) | 11.1% (inactive)
O=S(=O)(NCCNc1nccc(-c2c(-c3ccc(F)c(O)c3)nc3sccn23)n1)c1ccc(F)cc1 | 20.6% (inactive)
CC1(C)CC[C@]2(CO)CC[C@]3(C)[C@H](CC[C@@H]4[C@@]5(C)CCCNC(C)(C)[C@@H]5CC[C@]43C)[C@H]2[C@H]1O | 95.3% (inactive)
O=C(NNc1cnccn1)c1nc2cc(F)ccc2n2cccc12 | 7.11% (active)
Cc1ccc(-c2nc(SCc3nc4cc(Cl)c(Cl)cc4[nH]3)[nH]c(=O)c2C#N)cc1 | 88.3% (inactive)
Cc1nn(-c2cc(NC3CCC(O)CC3)c3c(=O)[nH]c(CCC(F)(F)F)cc3c2)c2c1C(=O)CC(C)(C)C2 (stereo not given) | 47.4% (inactive)
O=C(NC(Cc1nnc2n(Cc3ccccc3)c(=O)c3c4c(sc3n12)CCCC4)c1ccccc1)c1ccccc1 (stereo not given) | 101% (inactive)

SMILES | growth
C/C=C(\C)C(=O)N[C@H]1C(O)C[C@]2(C)C3CC[C@@]4(C)C(CC[C@@H]4C(C)N(C)C)C3CCC2C1O (stereo not given in full) | 80.3% (inactive)
O=C1Nc2c(C(=O)O)cccc2/C1=N/c1n[nH]c(=S)s1 | 52% (inactive)
O=C(CSc1nc(-c2ccccc2)cc(=O)[nH]1)Nc1nc(-c2ccccc2)cs1 | 75.1% (inactive)
O=C(/C=C/c1cccc(Cl)c1Cl)Nc1ncc(Cc2ccccc2Cl)s1 | 48% (inactive)
O=S(=O)(Oc1ccc(Br)cc1)c1ccc(Cl)cc1 | 105% (inactive)
c1ccc2c(c1)CCCc1nnc3nc4ccccc4n3c1-2 | 22% (inactive)
CCOC(=O)C#Cc1c(C(=O)OCC)nnn1Cc1ccc(C(F)(F)F)cc1 | 0.164% (active)
S=C(c1ccc2c(c1)OCO2)N1CCN(c2cccc(Cl)c2)CC1 | 15.5% (inactive)
COc1ccc(/C=C/c2c(C(=O)/C=C/c3ccccc3)c(C)nc3ccccc23)cc1 | 20.9% (inactive)
C=CCn1c(SCC(=O)Nc2ccc(/C(C)=N/O)cc2)nnc1-c1cc(-c2ccc(S(N)(=O)=O)cc2)nc2ccccc12 | 51.9% (inactive)
CN1CCN(c2ccc3nc4c(nc3c2C(F)(F)F)C(=O)c2ncccc2C4=O)CC1 | 33.1% (inactive)
Cc1ncc(C(=O)Nc2ccc(CN3CCN(C)CC3)c(C(F)(F)F)c2)cc1C#Cc1cnc(N)c2ncccc12 | 7.54% (active)
COc1ccc(/C(C)=C(\c2ccc(Cl)cc2)c2ccc(OCCN3CCCCC3)cc2)cc1 | 37.2% (inactive)
CCOC(=O)C1=C(C)/C(=C\c2[nH]c(C)c(C(=O)OCC)c2C)N=C1C | 85% (inactive)
NNCCc1ccc(NC(=O)CCCc2ccc(C(=O)Nc3ccccc3N)cc2)cc1 | 80.6% (inactive)
NC1=Nc2cc(OCCCCN3Cc4ccccc4C3)c(OCC3CC3)cc2C12CCCC2 | 1.68% (active)
CCc1n(Cc2ccc3ccccc3n2)cc[n+]1Cc1ccc2ccccc2n1 | 98% (inactive)
CN(Cc1cc(Br)cc(Br)c1O)Cc1cc(Br)cc(Br)c1O | 24.6% (inactive)
COc1cccc(NCc2nnc(Nc3ccc(Cl)cc3)c3ccccc23)c1 | 9.01% (active)
O=S(=O)(NCCNc1nccc(-c2c(-c3cccc(O)c3)nc3occn23)n1)c1ccc(Br)cc1 | 20.2% (inactive)
